# From the supplement of paper PMC12282887
# ± gives the standard deviation of the averaged measurements.
# Tests used:
# Assay in all cases: promoter activity interaction Z-score (Lux/OD deviation from empty-vector control); higher = stronger promoter induction by the compound
# [1] = system: E. coli BW25113 acrABp lux reporter
# In short: (§1)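 Wild-type E. coli BW25113 and three single-gene deletion strains, each carrying a low-copy luxCDABE promoter reporter, were grown at 37°C in 40 µl LB Lennox per well of a 384-well plate. Every compound was applied at four 1:2 dilutions in biological duplicates, and OD600 and luminescence were read every 30 min for 12 h. Integration covered 0–8 h for wild type and 1–9 h for deletion strains, and wells under 10% of the median growth value were removed. Scores are Z-transformed residuals of growth-normalised luminescence fitted against a control.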
# [2] = system: E. coli BW25113 ompFp lux reporter
# In short: as §1
# [3] = system: E. coli BW25113 robp lux reporter
# In short: as §1
# [4] = system: E. coli BW25113 soxSp lux reporter
# In short: as §1
# [5] = system: E. coli BW25113 tolCp lux reporter
# In short: as §1
# [6] = 18 µg/ml, genetic background: wild type
# [7] = 18 µg/ml, genetic background: ΔmarA
# [8] = 18 µg/ml, genetic background: Δrob
# [9] = 18 µg/ml, genetic background: ΔsoxS
# [10] = 36.1 µg/ml, genetic background: wild type
# [11] = 36.1 µg/ml, genetic background: ΔmarA
# [12] = 36.1 µg/ml, genetic background: Δrob
# [13] = 36.1 µg/ml, genetic background: ΔsoxS
# [14] = 72.1 µg/ml, genetic background: wild type
# [15] = 72.1 µg/ml, genetic background: ΔmarA
# [16] = 72.1 µg/ml, genetic background: Δrob
# [17] = 72.1 µg/ml, genetic background: ΔsoxS
# [18] = 144.2 µg/ml, genetic background: wild type
# [19] = 144.2 µg/ml, genetic background: ΔmarA
# [20] = 144.2 µg/ml, genetic background: Δrob
# [21] = 144.2 µg/ml, genetic background: ΔsoxS
smiles,measurement,setting,value
C[C@]12CC[C@H]3[C@@H](CCC4=CC(=O)CC[C@@]43C)[C@@H]1CC[C@@H]2O [Testosterone],promoter activity interaction Z-score,[1]; [6],-0.445 ± 0.074
same,promoter activity interaction Z-score,[1]; [7],-0.76 ± 0.16
same,promoter activity interaction Z-score,[1]; [8],-0.613 ± 0.11
same,promoter activity interaction Z-score,[1]; [9],-0.272 ± 0.23
same,promoter activity interaction Z-score,[1]; [10],-0.494 ± 0.042
same,promoter activity interaction Z-score,[1]; [11],-1.03 ± 1.1
same,promoter activity interaction Z-score,[1]; [12],-0.524 ± 0.2
same,promoter activity interaction Z-score,[1]; [13],-0.556 ± 0.063
same,promoter activity interaction Z-score,[1]; [14],-0.447 ± 0.14
same,promoter activity interaction Z-score,[1]; [15],0.264 ± 0.87
same,promoter activity interaction Z-score,[1]; [16],-0.624 ± 0.12
same,promoter activity interaction Z-score,[1]; [17],-0.489 ± 0.08
same,promoter activity interaction Z-score,[1]; [18],-0.411 ± 0.019
same,promoter activity interaction Z-score,[1]; [19],-0.669 ± 0.41
same,promoter activity interaction Z-score,[1]; [20],-0.643 ± 0.08
same,promoter activity interaction Z-score,[1]; [21],-0.295 ± 0.29
same,promoter activity interaction Z-score,[2]; [6],-0.491 ± 0.12
same,promoter activity interaction Z-score,[2]; [7],-0.598 ± 0.2
same,promoter activity interaction Z-score,[2]; [8],-0.803 ± 0.57
same,promoter activity interaction Z-score,[2]; [9],0.195 ± 0.35
same,promoter activity interaction Z-score,[2]; [10],-0.432 ± 0.41
same,promoter activity interaction Z-score,[2]; [11],-1.1 ± 0.061
same,promoter activity interaction Z-score,[2]; [12],-0.418 ± 0.62
same,promoter activity interaction Z-score,[2]; [13],-0.713 ± 0.022
same,promoter activity interaction Z-score,[2]; [14],-0.907 ± 0.16
same,promoter activity interaction Z-score,[2]; [15],-0.501 ± 0.28
same,promoter activity interaction Z-score,[2]; [16],-0.424 ± 0.42
same,promoter activity interaction Z-score,[2]; [17],-0.715 ± 0.045
same,promoter activity interaction Z-score,[2]; [18],-0.6982 ± 0.0041
same,promoter activity interaction Z-score,[2]; [19],-0.969 ± 0.097
same,promoter activity interaction Z-score,[2]; [20],-0.395 ± 0.47
same,promoter activity interaction Z-score,[2]; [21],-0.339 ± 0.32
same,promoter activity interaction Z-score,[3]; [6],-0.462 ± 0.23
same,promoter activity interaction Z-score,[3]; [7],-1.03 ± 1.1
same,promoter activity interaction Z-score,[3]; [8],-1.05 ± 0.49
same,promoter activity interaction Z-score,[3]; [9],-0.195 ± 0.39
same,promoter activity interaction Z-score,[3]; [10],-0.445 ± 0.22
same,promoter activity interaction Z-score,[3]; [11],-1.14 ± 0.019
same,promoter activity interaction Z-score,[3]; [12],-0.289 ± 0.96
same,promoter activity interaction Z-score,[3]; [13],-0.498 ± 0.64
same,promoter activity interaction Z-score,[3]; [14],-0.398 ± 0.53
same,promoter activity interaction Z-score,[3]; [15],0.148 ± 0.41
same,promoter activity interaction Z-score,[3]; [16],-0.438 ± 1
same,promoter activity interaction Z-score,[3]; [17],-0.274 ± 0.099
same,promoter activity interaction Z-score,[3]; [18],-0.102 ± 0.59
same,promoter activity interaction Z-score,[3]; [19],-0.151 ± 0.4
same,promoter activity interaction Z-score,[3]; [20],-0.428 ± 0.35
same,promoter activity interaction Z-score,[3]; [21],0.0605 ± 0.79
same,promoter activity interaction Z-score,[4]; [6],-0.254 ± 0.24
same,promoter activity interaction Z-score,[4]; [7],-0.0384 ± 0.16
same,promoter activity interaction Z-score,[4]; [8],-0.165 ± 0.23
same,promoter activity interaction Z-score,[4]; [9],-0.0975 ± 0.27
same,promoter activity interaction Z-score,[4]; [10],-0.534 ± 0.01
same,promoter activity interaction Z-score,[4]; [11],-0.3 ± 0.046
same,promoter activity interaction Z-score,[4]; [12],-0.108 ± 0.14
same,promoter activity interaction Z-score,[4]; [13],-0.463 ± 0.35
same,promoter activity interaction Z-score,[4]; [14],-0.459 ± 0.01
same,promoter activity interaction Z-score,[4]; [15],-0.148 ± 0.037
same,promoter activity interaction Z-score,[4]; [16],-0.0584 ± 0.12
same,promoter activity interaction Z-score,[4]; [17],-0.399 ± 0.15
same,promoter activity interaction Z-score,[4]; [18],-0.398 ± 0.075
same,promoter activity interaction Z-score,[4]; [19],-0.389 ± 0.044
same,promoter activity interaction Z-score,[4]; [20],-0.368 ± 0.021
same,promoter activity interaction Z-score,[4]; [21],-0.448 ± 0.076
same,promoter activity interaction Z-score,[5]; [6],0.0813 ± 0.76
same,promoter activity interaction Z-score,[5]; [7],0.0835 ± 0.37
same,promoter activity interaction Z-score,[5]; [8],-0.682 ± 0.73
same,promoter activity interaction Z-score,[5]; [9],0.781 ± 0.5
same,promoter activity interaction Z-score,[5]; [10],0.191 ± 0.092
same,promoter activity interaction Z-score,[5]; [11],-1.71 ± 0.36
same,promoter activity interaction Z-score,[5]; [12],0.34 ± 0.48
same,promoter activity interaction Z-score,[5]; [13],-0.587 ± 0.0086
same,promoter activity interaction Z-score,[5]; [14],0.0036 ± 0.71
same,promoter activity interaction Z-score,[5]; [15],-0.0511 ± 0.6
same,promoter activity interaction Z-score,[5]; [16],0.112 ± 0.27
same,promoter activity interaction Z-score,[5]; [17],0.394 ± 0.17
same,promoter activity interaction Z-score,[5]; [18],0.135 ± 0.34
same,promoter activity interaction Z-score,[5]; [19],-0.734 ± 0.57
same,promoter activity interaction Z-score,[5]; [20],0.644 ± 0.24
same,promoter activity interaction Z-score,[5]; [21],0.344 ± 0.27
